Laboratory results from PMC12136788.
Where a chain is given by its changes, count along the chain named. Whole data set: some 24,000 sequences, median “enrichment r” near 0.99, cut for the highest 2% near 3.7. This is one part of a sample in which the highest values are shown more often than they occur.

T1: UNK ZnF1-3 (human, UniProt Q9C0B0 31-174)
T1 sequence: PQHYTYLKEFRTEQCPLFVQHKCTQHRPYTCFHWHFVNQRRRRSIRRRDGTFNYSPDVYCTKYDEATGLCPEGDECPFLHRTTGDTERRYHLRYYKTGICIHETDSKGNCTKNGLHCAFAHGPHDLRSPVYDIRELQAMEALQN

B1: 132634964_132635084_86_5pUTR_ENSMUSG00000030750_ENSMUST00000033006|mouse|control|control (ssRNA)
RNA: GGGAGUUCUACAGUCCGACGAUCCCCGCCUCCAGGGCGGAGAGAUCGCCAGACUGGAGCUCCUACUGGUGGGCUACGCGCAUUCUCCCGCUCACCAGCGGAGUACUUCCGUUUUCCCCGCCCGCUCUGUUGCUAUGGCGCCUUCAACAGAGGAUUGAGCAUCA
B2: chr2:24222969:24222970:+_ENSG00000173960_ENST00000309033|hu_mus|FALSE|FALSE (ssRNA)
RNA: GGGAGUUCUACAGUCCGACGAUCAUUAAUGACACAGCUAUUUAAUGUCAUAUUGGCUAACUAAUAUUUGAAAAAUAGGUAUUUUUUUCUGAAUAGCCUGUUGAGAAAAAUGCACUGACCCUGGCUUAGAGCCAUGUCACUCUCCAACAGAGGAUUGAGCAUCA
B3: chr16:94664741:94664742:+_ENSMUSG00000040785_ENSMUST00000117648|mus_hu|mus_mus_mus_hu_False|48_78 (ssRNA)
RNA: GGGAGUUCUACAGUCCGACGAUCUGGUACUGAUCUUGGUAGCUGAUAUUCAGGAGAAAUGUUGGCCAAGGGUGUAUAUAUGCUGGUGAACUGCGACAAACCUGGUAACACGUUUAUGUAUGCUGGCGGUGUCUGGGUGAUAUCCAACAGAGGAUUGAGCAUCA
B4: 203421096_203421216_3307_3pUTR_ENSG00000204217_ENST00000374580|human|control|control (ssRNA)
RNA: GGGAGUUCUACAGUCCGACGAUCAGAUCCAGAGAAUUAGGCCUCUGUGCUCUUCUGGGCUUUGAUGGCCCAGGAUCUGCUGCUGUGCUUGGAACACCCUGUGCAAGAACAUCUUGUUCUGAACAUGGAUUGCUGUUGUUGUUACAACAGAGGAUUGAGCAUCA
B5: chr11:87793471:87793472:-_ENSMUSG00000020483_ENSMUST00000020775|mus_mus|mus_mus_mus_hu_False|58_98 (ssRNA)
RNA: GGGAGUUCUACAGUCCGACGAUCUGGACUUGAAAAUAAAAAAAAUAGCUGGAUCCCCCACCCCCCCACAUUGUCAACCCUAUGCGAGAGUUUUGAAGGCGACUCAUGAAAAUCAGCAGCUCAAACGGCAAUGACCACCCCACCCAACAGAGGAUUGAGCAUCA
B6: chr11:87793471:87793472:-_ENSMUSG00000020483_ENSMUST00000020775|mus_mus|mus_mus_mus_hu_False|1_108 (ssRNA)
RNA: GGGAGUUCUACAGUCCGACGAUCUGGGGGCUGGGGAAAAAGAAUAAGCUGGAUCCCCCACCCCCCCACAUUGUCAACCCUACACGAGAGUUUUGAAGGCGACUCAUGAAAAUCAGCAGCUCAAACGGCAAUGACCACCCACCCCAACAGAGGAUUGAGCAUCA
B7: chr11:87793471:87793472:-_ENSMUSG00000020483_ENSMUST00000020775|mus_mus|mus_mus_mus_hu_False|88_98 (ssRNA)
RNA: B5 RNA with G50A, C54U, C55U, U82C, G83A
B8: chr11:87793471:87793472:-_ENSMUSG00000020483_ENSMUST00000020775|mus_mus|mus_mus_mus_hu_False|38_98 (ssRNA)
RNA: B5 RNA with U82C, G83A, G97U, C99A, G100U, A101U, U103A, C104U, U106A
B9: chr11:87793471:87793472:-_ENSMUSG00000020483_ENSMUST00000020775|mus_mus|mus_mus_mus_hu_False|68_98 (ssRNA)
RNA: B5 RNA with U70G, U82C, G83A
B10: chr11:87793471:87793472:-_ENSMUSG00000020483_ENSMUST00000020775|mus_mus|mus_mus_mus_hu_False|38_88 (ssRNA)
RNA: GGGAGUUCUACAGUCCGACGAUCUGGACUUGAAAAUAAAAGAAUAAGCUAGAUUUCCCACCCCCCCACAUUGUCAACCCUACACGAGAGUUUUGAAUGAUUCAUAAGAAAAUCAGCAGCUCAAACGGCAAUGACCACCCCACCCAACAGAGGAUUGAGCAUCA
B11: chr4:57314706:57314707:+_ENSG00000128050_ENST00000264221|hu_mus|hu_hu_hu_mus_True|18_58 (ssRNA)
RNA: GGGAGUUCUACAGUCCGACGAUCCAGAAUUUCAAAAAUAGCUUGUGUGGCAUGACUCAUGAUGUCCACUUCAGUCUGGCCUAUAAGAAGGCCAGCAAAACAGAAUUUUGCAGCAAUCAGCUGUUCCUCAGACCACUGUGGAUCCAACAGAGGAUUGAGCAUCA
B12: chr11:87793471:87793472:-_ENSMUSG00000020483_ENSMUST00000020775|mus_mus|mus_mus_mus_hu_False|1_98 (ssRNA)
RNA: B5 RNA with U82C, G83A, C140A, A141C
B13: chr11:87793471:87793472:-_ENSMUSG00000020483_ENSMUST00000020775|mus_mus|mus_mus_mus_hu_False|98_98 (ssRNA)
RNA: B5 RNA with U82C, G83A
B14: chrX:16864032:16864033:-_ENSG00000102054_ENST00000404022|hu_hu|FALSE|FALSE (ssRNA)
RNA: GGGAGUUCUACAGUCCGACGAUCCAUGAUGUUAUCCUCAGACACUGAGCAAAUGACCCAAGGCUCAUUGGGGUUCCAGCUAAAAUCUGAAAUCUUAGCAGUGUGUCCUCCAUGAAUAAACAGGAGUUCUGGAGGCCCAUCUUCCAACAGAGGAUUGAGCAUCA
B15: chr4:57314706:57314707:+_ENSG00000128050_ENST00000264221|hu_mus|hu_hu_hu_mus_True|1_18 (ssRNA)
RNA: B11 RNA with G78C, G86C, A141G
B16: chr14:103803487:103803488:+_ENSG00000100664_ENST00000558506|hu_hu|FALSE|FALSE (ssRNA)
RNA: GGGAGUUCUACAGUCCGACGAUCGAGUUUAUGAUGUGUGUCAAGCAUGCCUCGAUAGCCACAGGCUUUACAAGAAUUACCUAUUGUUUGCUUCUUUGGAUUGACAUGCAAAUCUGUUUCAGGAUUCUCACAUUCAGGACAGAGCAACAGAGGAUUGAGCAUCA
B17: chr11:68315578:68315579:+_ENSG00000110075_ENST00000393800|perfect_dup|motif|central (ssRNA)
RNA: GGGAGUUCUACAGUCCGACGAUCUGGAGGUUCGAUACACGUCAGGAGCCUGAGCAACAAAUCCAUGAUAGCAGAAGUUCCGGUGUGCUUUAUAAUAAGGUCUACAAAAUCAUGCUUCUUCUUUAAGAAAUCCACAAUCUGUUCCAACAGAGGAUUGAGCAUCA
B18: chr2:216981417:216981418:+_ENSG00000079246_ENST00000392132|hu_hu|hu_hu_hu_mus_True|28_68 (ssRNA)
RNA: GGGAGUUCUACAGUCCGACGAUCCUGAUACUGGUCCUUGCCAGCAAGGGCAUUAUCAGUGCCAUCUGUACCAAACAGGACUAACGCAAUCUCAUCUUUGCUCUCCGCAAACACCUGUCGUUGGACAAACAUAGUCAUCACUUUCAACAGAGGAUUGAGCAUCA
B19: chr1:112309342:112309343:+_ENSG00000064703_ENST00000369702|hu_hu|FALSE|FALSE (ssRNA)
RNA: GGGAGUUCUACAGUCCGACGAUCUCUCCAGUACUCCUCAUAAUCCUGAUAGGUAUCAGAAAAACUCAGACGUAUUUCCCUAUGACAGUCAUACCAAUCAUCUUCCUGGGCUUCAGUCUGCAAUCUGAAGGAAGACCGCCUGGGCAACAGAGGAUUGAGCAUCA
B20: chr2:158287933:158287934:+_ENSMUSG00000027652_ENSMUST00000141497|mus_hu|FALSE|FALSE (ssRNA)
RNA: GGGAGUUCUACAGUCCGACGAUCAAGAGGUUGUUCCAGCAUUGCCAGGAUGACACUGUUAUCCAAGACAAAGUACCGGAAACUAUGCUUGUUUAUGGUUGGCAGCCUGGAGUAUUUAAUCAAAGUGGUCUCAUUCACAAGACUCAACAGAGGAUUGAGCAUCA
B21: chr3:179287964:179287965:+_ENSG00000136518_ENST00000429709|hu_hu|hu_hu_hu_mus_True|28_28 (ssRNA)
RNA: GGGAGUUCUACAGUCCGACGAUCCUUGAGUGGUGAGAUGGCCUCCAUGUUCUCCCUGGGCACGCGGAGGGCAUUGGUGUCUAUGUAGUAGGUGGGCCCGCCCUGCUUGCCUUUAUCACCAUCAAUCUCCAUCAUUGUACUUCCCAACAGAGGAUUGAGCAUCA
B22: chr4:131761308:131761309:-_ENSMUSG00000040025_ENSMUST00000102570|mus_mus|FALSE|FALSE (ssRNA)
RNA: GGGAGUUCUACAGUCCGACGAUCGCUGACUGUCCAUCAAUCAUGGCUCCACCUAAGGAGCUGGGUGCAUAAGCGUAAUUGCUACUAUAUCCAGAGCUUUGAGUAGACUGUCCCUGAGAACUGUUAUUUCCCCAUGCUGAGAAGCAACAGAGGAUUGAGCAUCA

Target: T1, UNK ZnF1-3
Experiment: nsRBNS (natural sequence RNA bind-n-seq); RBNS binding buffer (assumed for nsRBNS): 25 mM Tris pH 7.5, 150 mM KCl, 3 mM MgCl2, 0.01% Triton X-100, 500 ug/ml BSA, 20 U/ml SUPERase-In, 4 C; UNK is unkempt and MSI1 is Musashi-1; names of the RNAs are library labels; protein concentration not given here; high values mean tight binding

Question: How did the binding signal turn out when B1 was run?
Answer: Its binding signal is 0.567 enrichment R.

Question: B2 was tested. Which binding signal did it give?
Answer: The binding signal was 0.836 enrichment R.

Question: Which binding signal does the source give for B3 here?
Answer: Its binding signal is 1.01 enrichment R.

Question: Which binding signal does the source give for B4 here?
Answer: The binding signal was 0.924 enrichment R.

Question: With B5 as the binder, how does the binding signal read?
Answer: Its binding signal is 3.93 enrichment R.

Question: How did the binding signal turn out when B6 was run?
Answer: Its binding signal is 1.72 enrichment R.

Question: For B7, which binding signal is on record?
Answer: Its binding signal is 3.58 enrichment R.

Question: Which binding signal does the source give for B8 here?
Answer: Its binding signal is 4.29 enrichment R.

Question: B9 was tested. Which binding signal did it give?
Answer: The binding signal was 3.54 enrichment R.

Question: How did the binding signal turn out when B10 was run?
Answer: The binding signal was 1.97 enrichment R.

Question: With B11 as the binder, how does the binding signal read?
Answer: The binding signal was 0.97 enrichment R.

Question: B12 was tested. Which binding signal did it give?
Answer: Its binding signal is 3.94 enrichment R.

Question: Which binding signal does the source give for B13 here?
Answer: Its binding signal is 4.07 enrichment R.

Question: With B14 as the binder, how does the binding signal read?
Answer: Its binding signal is 1.18 enrichment R.

Question: Which binding signal does the source give for B15 here?
Answer: Its binding signal is 0.937 enrichment R.

Question: Which binding signal does the source give for B16 here?
Answer: The binding signal was 1.32 enrichment R.

Question: How did the binding signal turn out when B17 was run?
Answer: The binding signal was 1.87 enrichment R.

Question: How did the binding signal turn out when B18 was run?
Answer: Its binding signal is 0.739 enrichment R.

Question: With B19 as the binder, how does the binding signal read?
Answer: The binding signal was 0.941 enrichment R.

Question: How did the binding signal turn out when B20 was run?
Answer: The binding signal was 0.695 enrichment R.

Question: How did the binding signal turn out when B21 was run?
Answer: The binding signal was 0.667 enrichment R.

Question: Which binding signal does the source give for B22 here?
Answer: Its binding signal is 1.1 enrichment R.
